# In publication PMC4242493, “Sequence specificity incompletely defines the genome-wide occupancy of Myc”:
# In all, about 33,000 sequences were measured (“normalized occupancy”: median about 0.075, highest 2% from about 0.095 on). Many of the other results were omitted from the sample, so the highest values are more common in it than they were.
# Biological target: MaxL homodimer (Homo sapiens, UniProt P61244 1-160)
# Test: universal protein-binding microarray (PBM); PBS-based mixture, 10 nM His-tagged protein dimer, 2% milk, 200 ng/uL BSA, 50 ng/uL salmon testes DNA, 0.02% TX-100; detection with Alexa 488 anti-His antibody;; high values mean tight binding
# Conditions: protein: recombinant; tags: C-terminal His-tag (pET21a); chain copies: 2; dsDNA, one strand shown
# Method in brief: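 His-tagged protein dimer at 10 nM was incubated on Agilent 4 x 44 K arrays with the 'all 10-mer' universal design. Bound protein was tagged with 10 ng/μL fluorophore-conjugated anti-His antibody, and arrays were scanned on a GenePix 4400A. Binding occupancy for each 8-mer is its fluorescence intensity normalised to the highest-ranked 8-mer's intensity.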
# Chain of MaxL homodimer (P61244 whole entry): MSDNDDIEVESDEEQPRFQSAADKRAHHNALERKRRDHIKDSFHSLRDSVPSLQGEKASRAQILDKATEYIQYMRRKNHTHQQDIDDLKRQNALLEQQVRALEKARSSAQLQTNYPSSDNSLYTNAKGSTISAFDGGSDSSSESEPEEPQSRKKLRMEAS
row,Sequence,binding signal [normalized occupancy]
1,GACGTGAC,0.0813
2,CGGGTGAC,0.0779
3,GAACACGC,0.108
4,AACGTCCG,0.0721
5,ATTCCGAC,0.0732
6,CATGTATA,0.089
7,GAGAACTA,0.0732
8,ACATATGG,0.0977
9,ATGCATCA,0.0872
10,ACACCTGC,0.0956
11,ATGTCACC,0.08
12,ACCCATGC,0.108
13,AATGGCAA,0.0742
14,ACCGTGGA,0.0797
15,CGCCACGA,0.0799
16,ATGTGAAG,0.0891
17,CAAATGGG,0.0805
18,GTGTGTGA,0.0839
19,AGATGTGC,0.0825
20,GCACCTGC,0.0846
21,ATCACGTA,0.0829
22,ACGCATTG,0.0891
23,CTTACAAC,0.0757
24,AACGTATA,0.0869
25,CAGCATGA,0.106
26,ACACGATC,0.0822

row,Sequence,binding signal [normalized occupancy]
1,ACACGGCC,0.0719
2,AACATGTT,0.0895
3,CAGCGTGA,0.104
4,GCGCACGA,0.093
5,GGTGGTAA,0.0793
6,ACACAGAG,0.0759
7,ACGTGCAT,0.104
8,AGCGTTCA,0.0757
9,AAACCACG,0.0972
10,ACGTGTTG,0.109
11,TAACTAGA,0.0765
12,AGTAAAAA,0.0773
13,CCACGCAA,0.0865
14,AAGCATAT,0.0839
15,ACGTATTA,0.0818
16,AGGCTACA,0.0725
17,GTGCTGAA,0.0776
18,ATGACGCG,0.0781
19,ACGACGTC,0.0746
20,CCGAGTGC,0.0748
21,AACAGGTC,0.0733
22,ACTAACAA,0.0766
23,GCAGAATA,0.0753
24,CCCTAACC,0.0758
25,CATGGCTA,0.0864
26,ACATGTCA,0.0911

row,Sequence,binding signal [normalized occupancy]
1,CTGGACGA,0.0734
2,AACATCCA,0.0849
3,CAACGTAC,0.0758
4,AGTGCTCA,0.0761
5,ACTTTGTC,0.0738
6,ACCTCGTC,0.0738
7,ACCTCATC,0.0736
8,AACTCGCG,0.0749
9,TACTTCTA,0.0754
10,CATGCACG,0.101
11,CATGCGAC,0.109
12,TCACGTGA,0.19
13,AAGCCATC,0.0756
14,AGGTGTTA,0.0801
15,AGGTGGAG,0.0827
16,ACTTTAAG,0.0722
17,AGTGCATA,0.0847
18,GCCCCACA,0.0784
19,ACGTGGCA,0.106
20,AAAACATA,0.0798
21,AGAACGCG,0.0788
22,ACGTGATC,0.108
23,GATCACGA,0.0786
24,AGGCGTGC,0.0963
25,ATTGTCTG,0.0774
26,CAACGCTC,0.0772

row,Sequence,binding signal [normalized occupancy]
1,CTCATGTA,0.0936
2,AAGGCATT,0.0725
3,AAACGACC,0.0727
4,TAGCATCA,0.0821
5,ATCACGCG,0.132
6,ATGATTTA,0.079
7,ACGTGTTC,0.104
8,GACCACGC,0.129
9,TAGGAAAA,0.0729
10,GAACCAAC,0.0752
11,TCCATGCA,0.0861
12,CAGCACAC,0.0857
13,CATGCCGA,0.102
14,AGTTTTAT,0.0775
15,AGCATGAT,0.107
16,GTGTTAAA,0.0743
17,CTCGAAAA,0.0738
18,GATGTGAC,0.0817
19,CTGCGGCA,0.0732
20,AATCGAAA,0.0785
21,CACGTTCC,0.096
22,CGAATGCG,0.0744
23,ATAGATGC,0.075
24,CCACGAGA,0.1
25,CCCGTGCG,0.0872
26,AGAGCATC,0.0755

row,Sequence,binding signal [normalized occupancy]
1,AGATGTGA,0.085
2,GATGTGCA,0.0814
3,CTACTAGA,0.0787
4,GCAACACA,0.0795
5,ACATGTGG,0.209
6,ATTCACCG,0.0732
7,CCCGTGAG,0.0759
8,CCACATTA,0.093
9,ATCATATA,0.0893
10,CAGCAGAG,0.0727
11,AACACACA,0.0847
12,GCATATGA,0.0934
13,CCAGGTAA,0.0729
14,AGTCAGGC,0.0722
15,TACACGTA,0.083
16,ATTGGCAG,0.0726
17,ACCGGTAG,0.0719
18,AACCACCA,0.0807
19,CACACATA,0.0896
20,ATCGTGTG,0.0889
21,ACATCACG,0.0884
22,ATTATTTG,0.0793
23,AACCTTGT,0.0729
24,CACATGAG,0.109
25,CACATGGG,0.166
26,CTAGCTAC,0.0765

row,Sequence,binding signal [normalized occupancy]
1,ACGGCACC,0.0742
2,TATGCCGA,0.0757
3,GTCCACAA,0.0768
4,ACGTGGAT,0.104
5,CAACGTTG,0.083
6,ACCAAGGC,0.0726
7,CGATGCCC,0.0786
8,CTCGTGAC,0.104
9,GCATGACC,0.0988
10,ACGCCTGC,0.0743
11,AAGTGACC,0.0751
12,AAGCGTAT,0.0722
13,ACGCGTCC,0.0815
14,TGAATCCA,0.0757
15,CGCGCACA,0.0822
16,GGATGCGA,0.0783
17,CCAACCCA,0.0759
18,CTCAAATA,0.0761
19,CACGCGCC,0.116
20,ACCTAAAT,0.073
21,ACAAGGCT,0.0781
22,TACCTAGA,0.073
23,ACACGTGA,0.383
24,CCACGACG,0.0811
25,GTGCATCA,0.0868
26,AACGTGAA,0.0849

row,Sequence,binding signal [normalized occupancy]
1,CCTTAACA,0.0794
2,CGACTAAA,0.0736
3,GCATGGCC,0.0963
4,CATCATGG,0.0895
5,CACGAGCG,0.082
6,AAAAGCTA,0.0755
7,GCATGTTA,0.0976
8,GTCAGCAC,0.0806
9,CAGACCCC,0.085
10,AATGCGTA,0.0846
11,TCACTGCA,0.075
12,GACAAGCC,0.0728
13,CGCGCACG,0.0959
14,GTTCTAGA,0.0745
15,ACATATGT,0.0906
16,CATGGGGC,0.0935
17,TCACCTGA,0.0809
18,AACGCTGG,0.0764
19,TCACATGA,0.109
20,AGCATGAC,0.0962
21,AATGTGAG,0.0853
